In the antibiotic and cytotoxicity screens of Wong et al. (2023):
Screen size: about 39,000 compounds; about 1,500 (3.8%) were called active. The entries come from a sample that favours actives as a whole.

test system: HSkMC (human skeletal muscle cells); assay: cytotoxicity call (relative viability < 0.9); settings: 10 µM

SMILES | cytotoxicity call
C[C@@H]1CN([C@@H](C)CO)C(=O)c2cc(NS(=O)(=O)c3ccc(Cl)cc3)ccc2O[C@@H](C)CCCCO[C@H]1CN(C)C(=O)c1ccncc1 | inactive
C[C@H]1CN([C@@H](C)CO)C(=O)c2cc(NC(=O)Nc3ccc4c(c3)OCO4)ccc2O[C@@H]1CN(C)C(=O)Nc1ccc(C(F)(F)F)cc1 | inactive
Cc1noc(C)c1NC(=O)N(C)C[C@@H]1OCCCC[C@H](C)Oc2ccc(NS(=O)(=O)c3ccccc3)cc2C(=O)N([C@@H](C)CO)C[C@@H]1C | inactive
C[C@H](CO)N1C[C@H](C)[C@@H](CN(C)Cc2ccc(Cl)c(Cl)c2)Oc2ccc(NC(=O)Nc3ccccc3)cc2C1=O | inactive
C[C@H]1CCCCO[C@H](CN(C)C(=O)CCC(F)(F)F)[C@@H](C)CN([C@@H](C)CO)C(=O)c2cc(NC(=O)CCC(F)(F)F)ccc2O1 | inactive
C[C@@H]1CN([C@@H](C)CO)C(=O)Cc2cc(NC(=O)Cc3cn(C)c4ccccc34)ccc2O[C@@H]1CN(C)Cc1ccc(Cl)c(Cl)c1 | inactive
O=C(CCCCC(=O)N/N=C/c1cc(I)cc(I)c1O)NO | inactive
COc1cccc(S(=O)(=O)Nc2ccc3c(c2)[C@@H]2C[C@H](CC(=O)NCc4cccc(F)c4)O[C@@H](CO)[C@@H]2O3)c1 | inactive
C[C@H]1CN([C@@H](C)CO)C(=O)c2cc(NC(=O)Nc3ccc(F)cc3)ccc2O[C@@H]1CN(C)C(=O)Nc1ccc(C(F)(F)F)cc1 | inactive
Cc1c(CN2CCN(C(=O)[C@H](C)O)CC2)sc2c(N3CCOCC3)nc(-c3cnc(N)nc3)nc12 | active
C[C@@H]1CCCCO[C@@H](CN(C)S(=O)(=O)c2ccc(F)cc2)[C@H](C)CN([C@H](C)CO)C(=O)c2cc(NS(=O)(=O)c3ccc(Cl)cc3)ccc2O1 | inactive
C[C@@H]1CCCCO[C@@H](CN(C)C(=O)CCC(F)(F)F)[C@@H](C)CN([C@@H](C)CO)C(=O)c2cc(NC(=O)Nc3ccccc3)ccc2O1 | inactive
C[C@H]1CN([C@@H](C)CO)C(=O)Cc2cc(NS(=O)(=O)c3cccs3)ccc2O[C@@H]1CN(C)Cc1ccncc1 | inactive
C[C@@H]1CN([C@@H](C)CO)C(=O)c2cccc(NC(=O)Nc3ccc(C(F)(F)F)cc3)c2O[C@@H]1CN(C)C(=O)Nc1ccc(C(F)(F)F)cc1 | active
COc1ccc(CN(C)C[C@H]2Oc3ccc(NS(C)(=O)=O)cc3C(=O)N([C@@H](C)CO)C[C@@H]2C)cc1 | inactive
C[C@@H]1CCCCO[C@@H](CN(C)CC2CCCCC2)[C@H](C)CN([C@@H](C)CO)C(=O)c2cc(NC(=O)Nc3ccc(F)cc3)ccc2O1 | inactive
C[C@H](CO)N1C[C@H](C)[C@H](CN(C)S(=O)(=O)c2cccc(F)c2)Oc2cc(Br)ccc2S1(=O)=O | inactive
NCc1nncn1-c1ccc(F)cc1 | inactive
C[C@H](CO)N1C[C@H](C)[C@H](CN(C)Cc2ccc(-c3ccccc3)cc2)Oc2ccc(NC(=O)Nc3cccc4ccccc34)cc2C1=O | active
CC1=CC(=O)c2ccccc2C1=O | inactive

SMILES | cytotoxicity call
NC(=O)CC(N)=S | inactive
C[C@@H]1CN([C@H](C)CO)C(=O)c2cc(NS(=O)(=O)c3ccc(Cl)cc3)ccc2O[C@H]1CN(C)Cc1ccc(Oc2ccccc2)cc1 | active
C=CCNC(=O)[C@@H]1[C@H]2C(=O)O[C@H](c3ccccc3)[C@H](c3ccccc3)N2[C@H](c2ccccc2OCCO)[C@@]12C(=O)Nc1ccc(C#CC3=CCCCC3)cc12 | active
C[C@@H]1CCCCO[C@H](CN(C)Cc2ccc(C(F)(F)F)cc2)[C@H](C)CN([C@@H](C)CO)C(=O)c2cc(NC(=O)Nc3ccc4c(c3)OCO4)ccc2O1 | inactive
C[C@@H]1CN([C@H](C)CO)C(=O)c2cc(NS(=O)(=O)c3ccc(Cl)cc3)ccc2O[C@@H](C)CCCCO[C@@H]1CN(C)C(=O)NC1CCCCC1 | inactive
C[C@H](CO)N1C[C@H](C)[C@H](CN(C)Cc2ccc(C(=O)Nc3ccccc3N)cc2)Oc2ccc(NC(=O)Nc3ccc(F)cc3)cc2CC1=O | inactive
C[C@@H]1CN([C@H](C)CO)C(=O)Cc2cc(NC(=O)NC3CCCCC3)ccc2O[C@@H]1CN(C)Cc1ccc(Cl)c(Cl)c1 | active
C[C@H](CO)N1C[C@H](C)[C@@H](CN(C)C(=O)Cc2ccccc2)OCCCC[C@H](C)Oc2ccc(NC(=O)Nc3ccc(C(F)(F)F)cc3)cc2C1=O | inactive
CC(C)NC(=O)N(C)C[C@H]1Oc2ccc(NC(=O)CCCN(C)C)cc2C(=O)N([C@H](C)CO)C[C@@H]1C | inactive
Cc1noc(C)c1NC(=O)Nc1ccc2c(c1)CC(=O)N([C@@H](C)CO)C[C@H](C)[C@H](CN(C)C(=O)Nc1ccc(C(F)(F)F)cc1)O2 | inactive
C[C@@H]1CN([C@@H](C)CO)C(=O)Cc2cc(NC(=O)Nc3ccccc3)ccc2O[C@@H]1CN(C)Cc1ccc(C(F)(F)F)cc1 | active
Cc1ccc(S(=O)(=O)Nc2ccc3c(c2)C(=O)N([C@@H](C)CO)C[C@@H](C)[C@H](CN(C)Cc2ccc(Cl)c(Cl)c2)O3)cc1 | inactive
COCC#Cc1ccc2c(c1)O[C@H](CN(C)C(=O)c1ccccc1)[C@@H](C)CN([C@@H](C)CO)S2(=O)=O | inactive
C[C@@H]1CN([C@@H](C)CO)C(=O)c2cc(N(C)C)ccc2O[C@H]1CN(C)S(C)(=O)=O | inactive
C[C@H]1CCCCO[C@H](CN(C)Cc2ccc(Cl)c(Cl)c2)[C@@H](C)CN([C@@H](C)CO)C(=O)c2cc(NC(=O)Nc3ccc4c(c3)OCO4)ccc2O1 | inactive
Cc1noc(C)c1NC(=O)N(C)C[C@@H]1Oc2ccc(NC(=O)Nc3ccc(C(F)(F)F)cc3)cc2C(=O)N([C@H](C)CO)C[C@@H]1C | inactive
COC(=O)CCc1c(c/2[nH]c1/C=C/1\N=C(/C=C/3\N=C(/C=C/4\N/C(=C2)[C@]2(C)[C@H](C(=O)OC)C(=CC=C42)C(=O)OC)C(=C3C=C)C)C(=C1CCC(=O)O)C)C | active
c1ccc(-c2nc(C34CC5CC(CC(C5)C3)C4)cs2)cc1 | inactive
COCC(=O)N1CC[C@]2(CC1)CN([C@H](CO)c1c2c2ccc(cc2n1C)OC)C(=O)Nc1ccccc1F | inactive
C[C@H](CO)N1C[C@H](C)[C@@H](CN(C)C(=O)Cc2ccccn2)Oc2cc(C#Cc3ccccc3)ccc2S1(=O)=O | inactive
